Holding throughout (assay): DAPPL (digital affinity profiling via proximity ligation, sequencing); 10 mM Tris-HCl pH 7.5, 50 mM NaCl, 1 mM DTT, 4% glycerol, room temperature, 30 min; GST-TFs on glutathione beads, 16-mer random dsDNA library, 0.1% formaldehyde crosslink after washing; high values mean tight binding
Common to all, as to conditions: protein: recombinant; tags: N-terminal GST; dsDNA, one strand shown

The target of experiment [1] is T1, FLI1 (Homo sapiens, UniProt Q01543 1-452).
T1 sequence: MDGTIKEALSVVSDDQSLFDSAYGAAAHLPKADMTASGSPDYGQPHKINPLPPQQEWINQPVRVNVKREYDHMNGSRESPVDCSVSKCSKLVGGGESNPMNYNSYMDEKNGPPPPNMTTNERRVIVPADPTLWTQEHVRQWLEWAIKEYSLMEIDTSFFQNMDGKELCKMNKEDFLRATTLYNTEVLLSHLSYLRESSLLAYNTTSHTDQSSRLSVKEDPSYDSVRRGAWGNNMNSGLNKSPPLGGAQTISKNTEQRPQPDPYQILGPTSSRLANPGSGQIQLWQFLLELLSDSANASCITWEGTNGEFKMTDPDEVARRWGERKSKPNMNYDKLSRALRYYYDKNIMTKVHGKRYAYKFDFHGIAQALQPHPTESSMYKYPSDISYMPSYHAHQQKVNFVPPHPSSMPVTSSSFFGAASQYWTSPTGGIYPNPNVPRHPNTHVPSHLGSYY
The method, boiled down: (§1)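 Pools of DNA-barcoded human transcription factors, expressed in yeast as GST fusions on glutathione beads and combined with a tag-only sample, were incubated with 200 nmole of a 16-mer random double-stranded DNA library. Incubation took 30 min at room temperature in Tris/NaCl/DTT/glycerol buffer and was followed by washing, 0.1% formaldehyde crosslinking, proximity ligation (BsaI/T4 ligase, 1 h, 37 °C), PCR amplification and sequencing on an Illumina NextSeq500. Binding signal is the ratio of a hexamer's read frequency for a factor to its frequency for the tag-only sample.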

In experiment [2] the target is T2, ELK1 (Homo sapiens, UniProt P19419 1-428).
T2 sequence: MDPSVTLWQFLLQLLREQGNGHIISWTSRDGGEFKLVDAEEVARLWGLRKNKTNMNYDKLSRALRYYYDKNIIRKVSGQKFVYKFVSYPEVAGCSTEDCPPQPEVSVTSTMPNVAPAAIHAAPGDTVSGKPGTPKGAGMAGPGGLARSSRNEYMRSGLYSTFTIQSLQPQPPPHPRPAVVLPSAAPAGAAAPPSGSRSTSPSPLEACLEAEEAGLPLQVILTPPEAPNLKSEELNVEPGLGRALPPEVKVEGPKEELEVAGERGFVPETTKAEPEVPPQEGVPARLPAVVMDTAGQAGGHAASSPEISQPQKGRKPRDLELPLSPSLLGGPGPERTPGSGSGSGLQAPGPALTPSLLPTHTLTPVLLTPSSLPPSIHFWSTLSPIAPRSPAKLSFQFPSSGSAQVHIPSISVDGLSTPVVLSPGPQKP
In a few lines:
as §1

For experiment [3], the target named is T3, GABPA (Homo sapiens, UniProt Q06546 1-454).
T3 sequence: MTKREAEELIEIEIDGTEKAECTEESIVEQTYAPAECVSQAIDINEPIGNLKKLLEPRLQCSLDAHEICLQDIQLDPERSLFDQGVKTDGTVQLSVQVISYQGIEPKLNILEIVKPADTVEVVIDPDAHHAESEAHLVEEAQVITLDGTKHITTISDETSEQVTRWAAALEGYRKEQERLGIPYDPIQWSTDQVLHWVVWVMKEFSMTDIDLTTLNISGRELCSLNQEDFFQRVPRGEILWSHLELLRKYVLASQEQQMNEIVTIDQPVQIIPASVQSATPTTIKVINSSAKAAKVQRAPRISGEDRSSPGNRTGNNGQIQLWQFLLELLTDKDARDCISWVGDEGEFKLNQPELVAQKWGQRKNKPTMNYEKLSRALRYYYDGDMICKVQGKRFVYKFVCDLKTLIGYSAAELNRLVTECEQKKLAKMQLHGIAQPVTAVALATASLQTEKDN
The method, boiled down:
as §1

Experiment [4] has as its target T4, ERG (Homo sapiens, UniProt P11308 1-479).
T4 sequence: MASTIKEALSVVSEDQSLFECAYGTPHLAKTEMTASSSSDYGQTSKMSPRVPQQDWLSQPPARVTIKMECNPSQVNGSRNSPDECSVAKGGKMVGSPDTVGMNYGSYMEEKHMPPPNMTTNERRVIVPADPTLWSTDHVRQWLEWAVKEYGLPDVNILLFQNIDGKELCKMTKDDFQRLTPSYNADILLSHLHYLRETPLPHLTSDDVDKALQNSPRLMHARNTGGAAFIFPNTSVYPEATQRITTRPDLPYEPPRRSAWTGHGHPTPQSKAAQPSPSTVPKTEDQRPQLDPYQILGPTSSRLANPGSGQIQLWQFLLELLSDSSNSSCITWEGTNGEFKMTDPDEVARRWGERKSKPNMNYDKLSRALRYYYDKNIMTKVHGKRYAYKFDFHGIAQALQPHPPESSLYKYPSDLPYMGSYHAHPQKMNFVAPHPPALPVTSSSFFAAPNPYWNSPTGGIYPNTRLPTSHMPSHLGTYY
In a few lines:
as §1

Experiment [5] deals with ELF1 (Homo sapiens, UniProt P32519 1-619). In a few lines: as §1
The target of experiment [6] is T5, EHF (Homo sapiens, UniProt Q9NZC4 1-300).
T5 sequence: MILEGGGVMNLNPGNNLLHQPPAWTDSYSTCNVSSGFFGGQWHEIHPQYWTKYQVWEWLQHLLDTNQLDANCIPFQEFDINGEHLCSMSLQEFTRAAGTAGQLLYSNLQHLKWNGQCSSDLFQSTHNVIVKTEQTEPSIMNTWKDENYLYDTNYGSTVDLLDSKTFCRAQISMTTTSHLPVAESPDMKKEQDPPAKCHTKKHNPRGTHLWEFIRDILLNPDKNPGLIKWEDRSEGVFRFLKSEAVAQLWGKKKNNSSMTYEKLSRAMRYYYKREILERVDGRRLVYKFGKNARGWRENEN
In a few lines:
as §1

Experiment [7] has as its target SPI1 (Homo sapiens, UniProt P17947 1-270). The method, boiled down:
as §1

The target in experiment [8] is SPIB (Homo sapiens, UniProt Q01892 1-262). The method, boiled down:
as §1

For experiment [9], the target named is T6, ELK3 (Homo sapiens, UniProt P41970 1-407).
T6 sequence: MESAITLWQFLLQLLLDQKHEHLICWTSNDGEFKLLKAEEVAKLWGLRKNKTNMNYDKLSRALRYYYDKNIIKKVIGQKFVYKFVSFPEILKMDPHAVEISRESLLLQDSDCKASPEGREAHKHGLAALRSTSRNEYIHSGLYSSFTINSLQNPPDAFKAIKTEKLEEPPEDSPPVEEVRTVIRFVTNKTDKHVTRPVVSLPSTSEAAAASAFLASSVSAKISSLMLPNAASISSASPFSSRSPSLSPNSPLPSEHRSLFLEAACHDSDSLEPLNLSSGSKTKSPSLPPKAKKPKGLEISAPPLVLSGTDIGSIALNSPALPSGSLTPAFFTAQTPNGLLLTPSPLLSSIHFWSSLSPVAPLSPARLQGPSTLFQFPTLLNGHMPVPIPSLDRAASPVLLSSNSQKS
The method, boiled down: as §1

Sequence of SPIB (Q01892 whole entry): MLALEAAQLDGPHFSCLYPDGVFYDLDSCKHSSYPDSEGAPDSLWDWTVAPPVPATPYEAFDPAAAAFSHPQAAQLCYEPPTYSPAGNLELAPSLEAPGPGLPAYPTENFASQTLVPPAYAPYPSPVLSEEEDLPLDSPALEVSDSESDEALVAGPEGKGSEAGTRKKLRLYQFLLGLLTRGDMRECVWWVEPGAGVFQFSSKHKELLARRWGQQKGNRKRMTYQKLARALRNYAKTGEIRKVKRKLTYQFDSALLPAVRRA
Sequence of ELF1 (P32519 whole entry): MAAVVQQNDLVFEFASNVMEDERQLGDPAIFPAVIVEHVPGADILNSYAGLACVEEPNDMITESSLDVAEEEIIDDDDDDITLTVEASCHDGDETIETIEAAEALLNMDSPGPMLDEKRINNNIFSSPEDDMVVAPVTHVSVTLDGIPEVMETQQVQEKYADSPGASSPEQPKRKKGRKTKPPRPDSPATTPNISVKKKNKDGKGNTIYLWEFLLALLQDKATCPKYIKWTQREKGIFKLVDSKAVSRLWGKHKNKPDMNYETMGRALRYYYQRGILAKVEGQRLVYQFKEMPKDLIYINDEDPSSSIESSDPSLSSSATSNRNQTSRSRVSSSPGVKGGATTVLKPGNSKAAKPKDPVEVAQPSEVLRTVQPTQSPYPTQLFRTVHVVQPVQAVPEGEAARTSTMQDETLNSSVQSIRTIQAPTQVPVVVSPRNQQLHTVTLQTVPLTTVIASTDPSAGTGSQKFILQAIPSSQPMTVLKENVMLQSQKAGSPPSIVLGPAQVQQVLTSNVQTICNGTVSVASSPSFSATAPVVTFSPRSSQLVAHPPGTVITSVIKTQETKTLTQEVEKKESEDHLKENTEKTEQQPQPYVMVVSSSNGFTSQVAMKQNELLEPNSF

Take GAATGT: the binding signal is 1.14 fold enrichment (6-mer frequency, TF over GST control) in experiment [1]; 1.11 fold enrichment (6-mer frequency, TF over GST control) in experiment [2]; 1.12 fold enrichment (6-mer frequency, TF over GST control) in experiment [3]; 1.08 fold enrichment (6-mer frequency, TF over GST control) in [4]; 1.03 fold enrichment (6-mer frequency, TF over GST control) in [5]; 1.13 fold enrichment (6-mer frequency, TF over GST control) in experiment [6]. The binding signal is 1.07 fold enrichment (6-mer frequency, TF over GST control) in experiment [7]; 1.12 fold enrichment (6-mer frequency, TF over GST control) in experiment [8]; 1.06 fold enrichment (6-mer frequency, TF over GST control) in [9].
Take CTGCGA: the binding signal in experiment [1] is 1.25 fold enrichment (6-mer frequency, TF over GST control); in experiment [2], 1.31 fold enrichment (6-mer frequency, TF over GST control); in [3], 1.34 fold enrichment (6-mer frequency, TF over GST control); in experiment [4] it was 1.29 fold enrichment (6-mer frequency, TF over GST control); in experiment [5], 1.32 fold enrichment (6-mer frequency, TF over GST control); in experiment [6], 1.26 fold enrichment (6-mer frequency, TF over GST control). Also, the binding signal in [7] is 1.33 fold enrichment (6-mer frequency, TF over GST control); in experiment [8] it was 1.45 fold enrichment (6-mer frequency, TF over GST control); in experiment [9] it was 1.19 fold enrichment (6-mer frequency, TF over GST control).
With TTGGTT, the binding signal in experiment [1] was 1.51 fold enrichment (6-mer frequency, TF over GST control); in experiment [2], 1.38 fold enrichment (6-mer frequency, TF over GST control); in experiment [3], 1.45 fold enrichment (6-mer frequency, TF over GST control); in experiment [4], 1.37 fold enrichment (6-mer frequency, TF over GST control); in experiment [5] it was 1.39 fold enrichment (6-mer frequency, TF over GST control); in experiment [6], 1.4 fold enrichment (6-mer frequency, TF over GST control). Besides, the binding signal in experiment [7] was 1.43 fold enrichment (6-mer frequency, TF over GST control); in [8], 1.47 fold enrichment (6-mer frequency, TF over GST control); in experiment [9] it was 1.43 fold enrichment (6-mer frequency, TF over GST control).
As for AATTAC, the binding signal in experiment [1] is 1.24 fold enrichment (6-mer frequency, TF over GST control); in experiment [2], 1.19 fold enrichment (6-mer frequency, TF over GST control); in experiment [3], 1.26 fold enrichment (6-mer frequency, TF over GST control); in [4], 1.25 fold enrichment (6-mer frequency, TF over GST control); in experiment [5], 1.26 fold enrichment (6-mer frequency, TF over GST control); in experiment [6], 1.33 fold enrichment (6-mer frequency, TF over GST control). The binding signal is 1.35 fold enrichment (6-mer frequency, TF over GST control) in experiment [7]; 1.35 fold enrichment (6-mer frequency, TF over GST control) in experiment [8]; 1.24 fold enrichment (6-mer frequency, TF over GST control) in [9].
For the sequence TCACGA, the binding signal was 1.09 fold enrichment (6-mer frequency, TF over GST control) in experiment [1]; 1.19 fold enrichment (6-mer frequency, TF over GST control) in experiment [2]; 1.09 fold enrichment (6-mer frequency, TF over GST control) in experiment [3]; 1.1 fold enrichment (6-mer frequency, TF over GST control) in [4]; 1.13 fold enrichment (6-mer frequency, TF over GST control) in [5]; 1.21 fold enrichment (6-mer frequency, TF over GST control) in experiment [6]. Further, the binding signal in experiment [7] was 1.06 fold enrichment (6-mer frequency, TF over GST control); in experiment [8], 1.04 fold enrichment (6-mer frequency, TF over GST control); in [9], 1.21 fold enrichment (6-mer frequency, TF over GST control).
TCCGTA: the binding signal in experiment [1] was 1.57 fold enrichment (6-mer frequency, TF over GST control); in experiment [2] it was 1.63 fold enrichment (6-mer frequency, TF over GST control); in experiment [3] it was 1.59 fold enrichment (6-mer frequency, TF over GST control); in experiment [4], 1.52 fold enrichment (6-mer frequency, TF over GST control); in experiment [5], 1.59 fold enrichment (6-mer frequency, TF over GST control); in [6], 1.6 fold enrichment (6-mer frequency, TF over GST control). Moreover, the binding signal was 1.69 fold enrichment (6-mer frequency, TF over GST control) in experiment [7]; 1.58 fold enrichment (6-mer frequency, TF over GST control) in [8]; 1.62 fold enrichment (6-mer frequency, TF over GST control) in experiment [9].
Consider CTACCA, for which the binding signal in [1] was 1.27 fold enrichment (6-mer frequency, TF over GST control); in experiment [2] it was 1.27 fold enrichment (6-mer frequency, TF over GST control); in experiment [3] it was 1.42 fold enrichment (6-mer frequency, TF over GST control); in experiment [4] it was 1.29 fold enrichment (6-mer frequency, TF over GST control); in [5] it was 1.39 fold enrichment (6-mer frequency, TF over GST control); in experiment [6], 1.22 fold enrichment (6-mer frequency, TF over GST control). Also, the binding signal was 1.26 fold enrichment (6-mer frequency, TF over GST control) in experiment [7]; 1.23 fold enrichment (6-mer frequency, TF over GST control) in experiment [8]; 1.16 fold enrichment (6-mer frequency, TF over GST control) in [9].

(Values after publication PMC7862700, “An all-to-all approach to the identification of sequence-specific readers for epigenetic DNA modifications on cytosine”.)
